# From PubChem BioAssay
# Tgondii IFNg: T. gondii growth inhibition under IFN-gamma. hit rate 3.8% among 69,000. Toxoplasma gondii growth in IFN-gamma-treated host cells; active compounds read low. AID 1259416. activity change, negative = inhibition, % (test concentration not listed); in the data active = activity change below about -70%, passing the limit was not always enough;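 also: host cells are HeLa cells infected with Toxoplasma gondii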
# * = called active by the depositor; i = inactive. The entries come from a sample that favours hits as a whole.
SMILES,Tgondii IFNg
CO[C@H]1CN(C)C(=O)c2ccc(NC(=O)c3nc4ccccc4s3)cc2OC[C@@H](C)N(Cc2cccnc2)C[C@@H]1C,15.9
N#Cc1c2c(c(-c3ccccc3)[nH]c1=S)CCCC2,-9.7
O=c1cc(-c2ccccc2)c2cc(Cl)c(O)cc2o1,-0.8
Cn1cc(CN2CCC3(CC(=O)N(c4ccc(F)c(F)c4)C3)C2)cn1 (stereo unspecified),12.1
COc1ccc(CNC(=O)c2nc(Nc3ccccc3)c3ccccc3n2)cc1OC,-42.3
Cc1nn(-c2ccccc2)c(C)c1C(N)=O,175.2
c1ccc(CNc2ncnc3ccccc23)cc1,-15.2
CN(Cc1n[nH]c(=O)n1CC1CCCCC1)S(C)(=O)=O,4.9
CCN1c2cc(C)ccc2-n2cccc2C12CCN(S(=O)(=O)c1ccc(OC)cc1)CC2,-91.4*
CC(C)(C)NC[C@H](O)COc1ccccc1C1CCCC1,16.3
Cc1ccccc1-c1cc(O)c2c(c1)CN(C(=O)c1ccco1)CCO2,-46.3
CN1CCCCC12CCN(Cc1ccc(F)cc1)CC2,-21.8
COc1ccccc1-c1ccccc1CN1CCC2(CC1)NC(=O)N(C)C2=O,-16.8
Cc1noc(C)c1NC(=O)Nc1ccc2c(c1)C(=O)N([C@H](C)CO)C[C@@H](C)[C@H](CN(C)S(=O)(=O)c1cccs1)OCCCC[C@H](C)O2,442.3
Cc1ccn2c(C(=O)N(C)Cc3c(C)noc3C)c(C)nc2c1,0.0
COc1cc2c(cc1OC)CC(=O)OC2,30.1
Cc1ccc(-c2nc(Cn3nnc(C(=O)NCc4ccncc4)c3C)c(C)o2)cc1,72.1
C[C@H]1C[C@H]2CN(C(=O)c3ccc4c(c3)OCO4)C[C@H]2O1,24.2
CN1CCN(c2cccc(Nc3nc4c(-c5ccc(S(C)(=O)=O)cc5)cccn4n3)c2)CC1,17.4
COCCn1c2c([n+](Cc3cnccn3)c1C)C(=O)c1ccccc1C2=O,-83.3*
CCCn1cc(CCNC(=O)c2cc3ccccc3[nH]2)c2cccnc21,-82.9*
CN1CCN(C)C2(CCN(C(=O)c3ccc(-c4ccn[nH]4)cc3)CC2)C1,-2.3
Cc1ccccc1CC(=O)Nc1ccc(-c2nc(Cn3cccn3)c(C)o2)cc1,31.8
COc1ncccc1-c1nc(C)ncc1-c1ccsc1,-13.6
Cc1cc(C)cc(C(=O)N2CCc3c(CNc4ncccn4)nn(C)c3C2)c1,12.6
SMILES,Tgondii IFNg
OC(CCN1CCCC1)(c1ccccc1)C1CCCCC1 (stereo unspecified),-41.6
CC1=C(C(=O)OCCN(Cc2ccccc2)c2ccccc2)C(c2cccc([N+](=O)[O-])c2)C(P2(=O)OCC(C)(C)CO2)=C(C)N1 (stereo unspecified),-13.0
CN(Cc1ccc(-n2cccn2)cc1)Cc1ccc(-c2ccn[nH]2)s1,10.3
CCOc1cccc(C2c3[nH]c4ccccc4c3CCN2C(=O)c2ccc(C)cc2)c1 (stereo unspecified),-121.8*
COc1ccc(NC(=O)CSc2nnc3c(C)cc4ccccc4n23)cc1,-0.5
COC(=O)c1c(C)nn(-c2ccccc2)c1-c1cc(C)on1,-1.0
Cc1ccc(NC(=O)CN2C(=O)CCc3cc(S(=O)(=O)N4CCCCC4)ccc32)cc1C,3.0
Cc1ccc(-c2ccc(C(=O)N3CCOCC3)o2)c(-n2cccn2)c1,-3.5
O=C(Cc1ccccc1)NCCc1csc(-c2ccc(C(F)(F)F)cc2)n1,139.6
CCn1c(NC(=O)c2cc3nc(C)cc(C)n3n2)nc2ccccc21,-34.4
Cc1ccc(NS(=O)(=O)c2cc3c4c(c2)CCC(=O)N4CCC3)c(C)c1,7.1
C=CCN1C(=O)COC2(CCN(Cc3nccn3C)CC2)C1C (stereo unspecified),85.4
NC(=O)c1cncc(N2CCC(CO)(Cc3ccccc3)CC2)n1,-31.9
C=CCN(Cc1ccccc1C)C(=O)Cc1ccc(O)c(Cl)c1,-6.0
C[C@@H]1CCCCO[C@@H](CN(C)Cc2ccc(Cl)c(Cl)c2)[C@@H](C)CN([C@H](C)CO)C(=O)c2cc(NS(=O)(=O)c3cccs3)ccc2O1,-44.6
CCC(=O)Nc1ccc2c(c1)OC[C@H](C)N(Cc1ccccc1)C[C@H](C)[C@@H](OC)CN(C)C2=O,173.4
C[C@H]1CCCCO[C@@H](CN(C)Cc2ccncc2)[C@@H](C)CN([C@@H](C)CO)C(=O)c2cc(NS(=O)(=O)c3ccc(Cl)cc3)ccc2O1,-65.3
O=C(/C=C/c1ccccc1)NC(NC(=S)Nc1ccc(Cl)cc1)C(Cl)(Cl)Cl (stereo unspecified),-78.0*
CCOc1cccc(C2c3[nH]c4ccccc4c3CCN2C(=O)c2cccc(OC)c2)c1 (stereo unspecified),-103.5*
Oc1cccc(-c2nccn2-c2cccc(-c3ccn[nH]3)c2)c1,-65.2
COc1cc(-c2ccc(=O)[nH]n2)ccc1OC(F)F,-87.5*
COc1cc(CCC(=O)N2CCC3(CC2)Nc2cc(F)ccc2-n2cccc23)cc(OC)c1OC,36.5
CN(C)CCOc1ccc(-c2nc(-c3ccc4c(c3)CC/C4=N\O)c(-c3ccncc3)[nH]2)cc1,-79.3*
CCc1ccc(S(=O)(=O)N2CCC3(CCCN(C)C3=O)C2)cc1 (stereo unspecified),0.6
CC(C)c1nnc(NC(=O)COc2ccc3c(c2)OCO3)s1,-84.6*
